In PubChem BioAssay (EPA / NIEHS):
More than one record can exist for a structure, and the calls need not agree. Active and inactive are the calls of the source. The calls were made as follows: active = hit-call score of the fitted dose curve at least 0.9, where 1 is the maximum; inactive = score below 0.9.

What was measured:
[1] = read-out: TIMP metallopeptidase inhibitor 2 (TIMP2), TIMP2 (gene 7077); experiment: BSK_KF3CT_TIMP2: BioMAP Diversity Plus: KF3CT Assay for TIMP metallopeptidase inhibitor 2 (TIMP2) Biomarker Activity (AID 2283071); details: primary human keratinocytes with fibroblasts; actives raise or lower the signal
How it was run: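 Co-culture of human primary keratinocytes and foreskin fibroblasts, measured 24 h after chemical dosing. TIMP-2 quantified by ELISA and fitted in both directions relative to DMSO. Cytotoxicity checked in parallel cultures by SRB total-protein staining.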

[2] = read-out: C-C motif chemokine 2 (Homo sapiens) (UniProt P13500); experiment: BSK_KF3CT_MCP1: BioMAP Diversity Plus: KF3CT Assay for Monocyte Chemoattractant Protein 1 (MCP1/CCL2) Biomarker Activity (AID 2283073); details: primary human keratinocytes with fibroblasts; actives raise or lower the signal
How it was run: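 Human keratinocyte–foreskin fibroblast co-culture; MCP-1 measured by ELISA 24 h after dosing. Bidirectional fit vs DMSO; cytotoxicity tracked by SRB total protein in parallel cultures.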

[3] = read-out: Matrix Metallopeptidase 9 (MMP9), MMP9 (gene 4318); experiment: BSK_KF3CT_MMP9: BioMAP Diversity Plus: KF3CT Assay for Matrix Metallopeptidase 9 (MMP9) Biomarker Activity (AID 2283074); details: primary human keratinocytes with fibroblasts; actives raise or lower the signal;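 as to AC50: MMP9 protein level quantified by ELISA in the co-culture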
How it was run: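 Human keratinocyte/foreskin fibroblast co-culture; compound added; 24 h; MMP-9 by ELISA; bidirectional fit vs DMSO baseline.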

[4] = read-out: urokinase plasminogen activator (uPA), PLAU (gene 5328); experiment: BSK_KF3CT_uPA: BioMAP Diversity Plus: KF3CT Assay for urokinase plasminogen activator (uPA) Biomarker Activity (AID 2283075); details: primary human keratinocytes with fibroblasts; actives raise or lower the signal
How it was run: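 ELISA readout of uPA, analyzed for signal gain or loss relative to DMSO, from a human primary keratinocyte–foreskin fibroblast co-culture measured 24 h after chemical treatment.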

CD40, CD40 (gene 958) = experiment: BSK_LPS_CD40: BioMAP Diversity Plus: LPS Assay for CD40 Biomarker Activity (AID 2283076); details: primary human HUVEC with PBMC; actives raise or lower the signal
How it was run: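 HUVEC plus PBMC co-culture stimulated with LPS; CD40 quantified by ELISA 24 h after compound dosing. Fitting was bidirectional relative to DMSO. SRB staining of parallel cultures flagged overt cytotoxicity.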

[5] = read-out: E-selectin (Homo sapiens) (UniProt P16581); experiment: BSK_LPS_Eselectin: BioMAP Diversity Plus: LPS Assay for Eselectin Biomarker Activity (AID 2283077); details: primary human HUVEC with PBMC; actives raise or lower the signal
How it was run: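 Human umbilical vein endothelial cells co-cultured with PBMC under LPS stimulation; cell-surface E-selectin measured by ELISA 24 h after dosing. Change in either direction versus DMSO, with SRB total-protein staining in parallel cultures for cytotoxicity.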

[6] = read-out: Interleukin-8 (IL8), CXCL8 (gene 3576); experiment: BSK_LPS_IL8: BioMAP Diversity Plus: LPS Assay for Interleukin-8 (IL8) Biomarker Activity (AID 2283078); details: primary human HUVEC with PBMC; actives raise or lower the signal
How it was run: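 Human umbilical vein endothelial cells co-cultured with PBMC, LPS-stimulated, exposed to compound for 24 h. IL-8 quantified by ELISA; fitted in both directions against DMSO, with SRB total-protein staining of parallel cultures for cytotoxicity.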

[7] = BSK_LPS_SRB: Viability Assessment in the BioMAP Diversity Plus: LPS Assay (AID 2283079); details: primary human HUVEC with PBMC;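 also: total protein by sulforhodamine B absorbance as a cytotoxicity measure; measured one day after compound addition; fitted in both directions against DMSO so loss or gain of signal counts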
How it was run: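 Co-culture of human umbilical vein endothelial cells and PBMC, read 24 h after dosing. Total protein by 0.1% SRB staining after 10% TCA fixation, absorbance at 560 nm; bidirectional fit against DMSO.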

[8] = read-out: Interleukin-1 alpha (IL1a), IL1A (gene 3552); experiment: BSK_LPS_IL1a: BioMAP Diversity Plus: LPS Assay for Interleukin-1 alpha (IL1a) Biomarker Activity (AID 2283080); details: primary human HUVEC with PBMC; actives raise or lower the signal
How it was run: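 Human umbilical vein endothelial cells co-cultured with PBMC and stimulated with LPS; IL-1a measured by ELISA 24 h after dosing. Bidirectional fitting against DMSO; cytotoxicity checked by SRB staining in parallel cultures.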

[9] = read-out: Transforming growth factor beta 1 (TGFb1), TGFB1 (gene 7040); experiment: BSK_KF3CT_TGFb1: BioMAP Diversity Plus: KF3CT Assay for Transforming growth factor beta 1 (TGFb1) Biomarker Activity (AID 2283072); details: primary human keratinocytes with fibroblasts; actives raise or lower the signal
How it was run: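 Human keratinocyte/foreskin fibroblast co-culture; TGF-b1 measured by ELISA 24 h after dosing, fitted bidirectionally versus DMSO. Cytotoxicity checked in parallel cultures by total protein (SRB staining, 560 nm).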

Measured: AC50

Chain of E-selectin (Homo sapiens) (P16581 whole entry, looked up): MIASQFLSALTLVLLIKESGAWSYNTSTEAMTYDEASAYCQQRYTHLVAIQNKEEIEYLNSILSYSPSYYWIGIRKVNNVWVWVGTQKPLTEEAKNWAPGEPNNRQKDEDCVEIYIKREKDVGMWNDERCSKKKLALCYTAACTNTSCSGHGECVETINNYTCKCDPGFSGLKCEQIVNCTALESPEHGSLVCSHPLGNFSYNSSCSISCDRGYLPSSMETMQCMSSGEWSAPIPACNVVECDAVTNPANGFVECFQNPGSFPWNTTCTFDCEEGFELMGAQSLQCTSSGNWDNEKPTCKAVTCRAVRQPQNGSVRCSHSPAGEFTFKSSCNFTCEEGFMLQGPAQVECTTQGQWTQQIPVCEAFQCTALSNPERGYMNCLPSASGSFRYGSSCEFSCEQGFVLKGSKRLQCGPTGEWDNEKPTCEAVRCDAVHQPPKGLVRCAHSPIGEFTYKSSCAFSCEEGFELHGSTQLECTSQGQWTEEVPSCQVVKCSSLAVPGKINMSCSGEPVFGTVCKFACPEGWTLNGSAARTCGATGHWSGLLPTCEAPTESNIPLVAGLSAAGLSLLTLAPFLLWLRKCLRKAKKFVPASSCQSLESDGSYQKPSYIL

CC(=O)OC(c1ccccc1)C(Cl)(Cl)Cl (stereo unspecified)
active: [8] 17.6 µM
inactive: [1] | [2] | [3] | [4] | CD40, CD40 (gene 958) | [5] | [6] | [7] | [8]

CC(C)(C)CC(C)(C)c1ccc(O)cc1
active: [1] 7.95 µM | [2] 6.72 µM | [3] 9.64 µM | [4] 9.6 µM | CD40, CD40 (gene 958) 7.8 µM | [5] 11.7 µM | [6] 13.9 µM | [7] 12.9 µM | [8] 8.47 µM

O=Cc1cccc(Oc2ccccc2)c1
inactive: all assays above

ClC1(Cl)C2(Cl)C3(Cl)C4(Cl)C(Cl)(Cl)C5(Cl)C3(Cl)C1(Cl)C5(Cl)C24Cl (stereo unspecified)
inactive: all assays above

CCCCCCCCc1ccc(O)cc1
active: [1] 30 µM | [9] 22.4 µM | [3] 28.8 µM | [4] 31.6 µM | CD40, CD40 (gene 958) 31.5 µM | [5] 37.8 µM | [6] 36.5 µM | [7] 34.1 µM | [8] 31 µM

CC(=O)[O][Hg][c]1ccccc1
active: [1] 0.148 µM | [9] 0.146 µM | [3] 0.189 µM | [4] 0.625 µM | CD40, CD40 (gene 958) 1.62 µM | [5] 3.35 µM | [6] 6.47 µM | [7] 1.09 µM | [8] 1.25 µM

OCc1ccco1
inactive: all assays above

COC[C@H](C)N(C(=O)CCl)c1c(C)csc1C
inactive: all assays above

Nc1ccc(-c2ccc(N)c(Cl)c2)cc1Cl
active: [3] 4.21 µM | [7] 7.78 µM
inactive: all other assays above

CCN1CCC2(CC1)COc1cc3c(cc12)N(C(=O)c1ccc(-c2ccc(-c4nnc(C)o4)cc2C)cc1)CC3
active: [1] 17.9 µM | [9] 18.7 µM | [2] 27 µM | [3] 14.3 µM | [4] 29.9 µM | CD40, CD40 (gene 958) 9.75 µM | [5] 29.3 µM | [6] 14.1 µM | [7] 14.7 µM | [8] 9.03 µM

CC(C)(c1ccccc1)c1ccc(O)c(C(C)(C)c2ccccc2)c1
active: [1] 2.17 µM | [9] 2.83 µM | [2] 4.19 µM | [3] 2.41 µM | [4] 2.85 µM | CD40, CD40 (gene 958) 12.3 µM | [6] 12 µM | [7] 12.7 µM | [8] 11.1 µM

CCOP(=S)(OCC)SCSP(=S)(OCC)OCC
inactive: all assays above

O=S(=O)(c1ccc(Cl)cc1)c1ccc(Cl)cc1
inactive: all assays above

NC(=S)Nc1ccccc1
inactive: all assays above

CCOP(=S)(OCC)Oc1ccc(S(C)=O)cc1 (stereo unspecified)
inactive: all assays above

Cc1ccccc1N
inactive: all assays above

CC(C)c1ccc(CO)cc1
inactive: all assays above
